Screens: PubChem BioAssay, NMMLSC
Hits are enriched below; roughly 0.4% of the tested compounds scored in any of these assays.
HRas wt GTP bind = modulators of GTP binding to human HRas wildtype. P01112. GST-Ras wt beads, Bodipy-FL-GTP binding, flow cytometry; actives lie on both sides. GTP binding activity, % at 10 µM. 190,000 compounds, 0.14% hits;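 active = GTP binding activity at least 20% away from the 100% baseline, either lowered as inhibitor or raised as activator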;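 also: 0% = unlabeled GTP competition control and 100% = no-compound control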
Target sequence (P01112 whole entry, looked up): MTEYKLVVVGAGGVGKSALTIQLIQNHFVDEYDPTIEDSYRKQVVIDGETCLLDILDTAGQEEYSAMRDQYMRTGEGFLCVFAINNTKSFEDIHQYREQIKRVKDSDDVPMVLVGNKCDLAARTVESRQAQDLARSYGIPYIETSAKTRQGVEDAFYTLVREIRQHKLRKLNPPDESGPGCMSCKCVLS
Rac1 mut GTP = human Rac1 activated mutant GTP binding change | P63000 | GST-Rac1 activated beads, fluorescent GTP binding, flow cytometry; actives lie on both sides; 100% means binding = to untreated wells | percent activity (GTP binding), % at 10 µM | 190,000 compounds, 0.11% hits;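 active = GTP binding at least 20 percentage points away from the 100% baseline, in either direction, so actives lie on both sides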
Rab7 wt GTP bind = dog Rab7 wildtype GTP binding, inhibitors and activators; GST-Rab7 beads, fluorescent GTP binding, flow cytometry; actives lie on both sides; untreated = 100%, excess cold GTP = 0%; GTP binding activity (percent of control), % at 10 µM; 190,000 compounds, 0.055% hits;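 active = fluorescent GTP binding to Rab7 beads changed by at least 20 points from the 100% baseline, either direction, mostly lower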;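 also: median green fluorescence of bound Bodipy-FL-GTP per Rab7 bead population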
Cdc42 wt = modulators (inhibitors or activators) of GTP binding to human Cdc42 wildtype; P60953; GST-Cdc42 beads, Bodipy-GTP binding, flow cytometry; actives lie on both sides; percent activity (GTP binding), % at 10 µM; 190,000 compounds, 0.2% hits;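 active = percent activity GTP binding at least 20 points away from the 100% baseline, either down as inhibitor or up as activator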;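 also: median bead fluorescence of bound Bodipy-FL-GTP at 100 nM; 0% = excess unlabeled GTP control and 100% = no compound control; below 100% means less GTP binding so inhibitor and above means activator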
Target sequence (P60953 whole entry, looked up): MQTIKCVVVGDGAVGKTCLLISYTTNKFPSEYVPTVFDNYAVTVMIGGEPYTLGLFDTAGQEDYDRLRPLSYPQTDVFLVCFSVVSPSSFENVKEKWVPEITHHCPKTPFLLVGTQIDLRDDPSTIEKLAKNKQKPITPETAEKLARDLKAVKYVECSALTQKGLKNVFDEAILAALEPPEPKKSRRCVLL
Rab2 wt GTP = changes GTP binding to wildtype dog Rab2A, up or down; GTP binding activity, % at 10 µM; GST-Rab2 wt beads, Bodipy-GTP binding, flow cytometry; 190,000 compounds, 0.19% hits; P61105; AID 760;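 active = GTP binding activity at least 20 points away from 100%, either lowered or raised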;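 also: 0% = beads with excess unlabeled GTP and 100% = no-compound control corrected for plate trend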
Rac1 wt GTP bind = alters GTP binding to wildtype human Rac1 | P63000 | GST-Rac1 beads, fluorescent GTP binding, flow cytometry; actives lie on both sides; 0 = cold GTP competed, 100 = untreated | GTP binding activity (% of control), % at 10 µM | 190,000 compounds, 0.27% hits | AID 757;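 active = GTP binding activity at least 20 points away from the 100% control level, either lower or higher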
Starred values were filed as active, the others as inactive; ? = inconclusive; [ ] = dose if it differs, or a comment.

SMILES	HRas wt GTP bind	Rac1 mut GTP	Rab7 wt GTP bind	Cdc42 wt	Rab2 wt GTP	Rac1 wt GTP bind
Cc1ccc(CSc2nnc(-c3ccccc3N)c(=O)[nH]2)cc1	98	100	97	102	98	120*[activator]
O=S(=O)(Nc1ncn[nH]1)c1ccc2ccccc2c1	113	113	112	121*[activator]	110	126*[activator]
O=c1c2ccccc2nc2c3ccccc3cnn12	77*	83	83	78*	77*	65*
Cn1nc(C(=O)Nc2cccnc2)c2ccccc2c1=O	74*	86	92	73*	69*	85
COc1ccc(/C=N/NC(=O)c2cccc([N+](=O)[O-])c2)cc1OC	98	94	109	95	99	99
O=C(O)CCC(=O)Nc1ccc(C(=O)OC2CCCCC2)cc1	99	99	96	97	99	97
O=c1c2ccccc2nc2c3ccccc3c(Cl)nn12	81	85	86	80	78*	69*
COc1ccc(C2=NNC(=O)CC2)cc1	101	101	99	100	101	104
c1ccc(Cn2c(NCc3ccncc3)nc3ccccc32)cc1	100	97	97	97	95	100
Cc1ccc(Nc2n[nH]c(C)c2[N+](=O)[O-])c(C)c1	154*[activator]	?	?	116	192*[activator]	111
CCc1cc2c(=O)n(CCC(C)C)c(=S)[nH]c2s1	97	93	102	93	98	96
Cc1ccc2sc(NNC(=O)c3cc(=O)c4ccccc4o3)nc2c1C	85	77*	100	81	85	83
Cc1ccnc(NC(=O)C2CCN(S(=O)(=O)c3cccc4nonc34)CC2)c1	97	99	93	97	95	99
CCN(CC)S(=O)(=O)c1ccc2oc(C(=O)N3CCc4ccccc4C3)c(C)c2c1	110	107	109	107	108	128*[activator]
CCOC(=O)c1c(NC(=O)c2ccnn2C)sc(C)c1C	104	98	99	104	102	108
CCOc1ccc2ccccc2c1/C=N/n1cncn1	100	104	98	115	102	130*[activator]
O=C(Cn1cnc2c(nnn2Cc2ccccc2F)c1=O)NCC1CCCO1 (configuration not stated)	109	104	109	118	126*[activator]	120*[activator]
CCc1nnc2c(N(C)C)nc3ccccc3n12	89	91	88	92	85	76*
COC(=O)COc1ccc(/C=N/NC(=O)c2ccc(N(Cc3ccccc3)S(C)(=O)=O)cc2)cc1	81	88	89	86	76*	76*
COc1ccc(/C=C2\N=C(SC)SC2=O)cc1OC	81	81	64*	82	77*	81
COC(=O)c1ccc(NC(=S)NC2c3ccccc3CC2O)cc1 (configuration not stated)	101	100	105	104	104	108
Cc1c(NC(=O)c2ncn[nH]2)cccc1-c1nc2ccccc2s1	102	100	103	102	100	107
COC(=O)c1c(N2C(=O)[C@H]3[C@@H](C2=O)[C@]2(C(=O)Nc4c(C)cc(C)cc42)N2CCC[C@@H]32)sc(C)c1C	120*[activator]	107	121*[activator]	111	126*[activator]	115
CCCCn1c(O)c(N=NC(=O)c2ccccc2NS(=O)(=O)c2cccs2)c2ccccc21	86	78*	91	82	81	81
Cc1ccc(N=Nc2c(N)[nH]n3c(=O)c4c(nc23)CCCC4)cc1	86	86	91	86	82	75*
COc1ccccc1CC(=O)NCCc1ccc(S(N)(=O)=O)cc1	103	102	100	108	103	111
CC(=O)Nc1ccc(NC(=O)c2ccccc2C)cc1	102	101	102	103	102	105
COc1ccc2nc(NNC(=O)c3cc(=O)c4ccccc4o3)sc2c1	90	84	99	86	87	90
